The full ranking holds about 110,000 compounds; the median of “z-score” is about -0.1, and the highest 2% start at about 2. Many of the other results were omitted from the sample, so the highest values are more common in it than they were. Active and inactive are the calls of the source.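 How the source made its calls: active means z-score in the third read window above 3 or below -3; inactive means the rest.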

This assay deals with Metabotropic glutamate receptor 8 (Rattus norvegicus) (UniProt P70579). Description: rat mGluR8 modulators via GIRK flux, primary screen, cell-based, thallium flux, HTS (AID 488969). As to conditions: HEK293 rat mGluR8, GIRK (G protein-gated inwardly rectifying potassium channel) thallium flux, FluoZin2; at 10 µM; stronger effect = higher value; submaximal glutamate (EC20) added with thallium.
Sequence of Metabotropic glutamate receptor 8 (Rattus norvegicus) (P70579 whole entry, looked up): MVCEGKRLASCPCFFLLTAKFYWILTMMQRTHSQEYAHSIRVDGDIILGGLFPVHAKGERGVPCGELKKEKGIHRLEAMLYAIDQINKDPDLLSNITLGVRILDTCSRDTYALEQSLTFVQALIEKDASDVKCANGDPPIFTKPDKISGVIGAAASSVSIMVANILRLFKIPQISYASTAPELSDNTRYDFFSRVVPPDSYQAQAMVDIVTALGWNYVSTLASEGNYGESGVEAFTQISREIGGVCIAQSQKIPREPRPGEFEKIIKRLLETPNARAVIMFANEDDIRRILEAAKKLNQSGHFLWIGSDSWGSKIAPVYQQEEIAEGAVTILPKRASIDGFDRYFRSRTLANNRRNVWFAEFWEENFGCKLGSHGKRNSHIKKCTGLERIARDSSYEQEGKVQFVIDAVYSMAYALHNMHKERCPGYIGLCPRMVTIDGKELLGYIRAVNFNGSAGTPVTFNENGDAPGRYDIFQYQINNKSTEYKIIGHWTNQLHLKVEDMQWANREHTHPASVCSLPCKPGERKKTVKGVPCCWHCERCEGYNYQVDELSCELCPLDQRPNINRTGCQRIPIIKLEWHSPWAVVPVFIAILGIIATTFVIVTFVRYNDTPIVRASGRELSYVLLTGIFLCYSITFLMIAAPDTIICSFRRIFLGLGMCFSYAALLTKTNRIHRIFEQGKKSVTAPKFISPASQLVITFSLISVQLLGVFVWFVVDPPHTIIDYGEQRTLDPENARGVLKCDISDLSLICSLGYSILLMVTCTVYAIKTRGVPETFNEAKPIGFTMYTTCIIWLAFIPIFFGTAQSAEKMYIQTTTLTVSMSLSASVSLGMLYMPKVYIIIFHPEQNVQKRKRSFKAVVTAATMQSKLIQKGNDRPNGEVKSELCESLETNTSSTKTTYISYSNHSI
As for `Cn1c(=O)cc(OCCCC(=O)Nc2ccccn2)c2ccccc21`, the z-score is -0.243. As for `O=C(CNS(=O)(=O)c1ccccc1)N1CCN(c2ccccc2)CC1`, the figure is -0.0656. As for `CCC(C)n1c(-c2ccco2)nc2nc3ccccc3nc21` (stereo not drawn), the figure is -1.06. As for `NC(=O)C(c1ncc(C(F)(F)F)cc1Cl)c1c(Cl)cccc1Cl` (stereo not drawn), the figure is -0.197; as for `O=C(NC(Nc1nc2ccc([N+](=O)[O-])cc2s1)(C(F)(F)F)C(F)(F)F)c1cccnc1`, 0.978. Consider `N#Cc1c(NC(=O)CSc2nc(-c3ccccc3)cc(C(F)(F)F)n2)sc2c1CCC2`, for which the z-score was found to be 0.0217. For the molecule `O=C(CSC1=NS(=O)(=O)c2ccccc21)Nc1ccccc1`, the z-score came out at -0.326.

`Cc1ccc2c(Cl)cc(Cl)c(OCC(=O)Nc3cc(S(=O)(=O)N(C)C)ccc3C)c2n1`: the z-score was -0.0675. As for `S=C(NCC1CCCO1)Nc1ccc(Cl)cc1` (stereo not drawn), the figure is 0.0149; as for `Cc1cccc(N2C(N)=NC(N)=NC23CCCCC3)c1`, 2.24; as for `O=C(NCc1cccs1)c1cccnc1C(=O)O`, 5.74 (active). With `O=c1c2c(nc3c(-c4ccc(Cl)cc4)c[nH]n13)CCCC2`, the z-score was 12 (active). For the molecule `CCCCn1c(=S)[nH]c2c(oc3ccc(Cl)cc32)c1=O`, the z-score is 13.1 (active). As for `Cc1nn(C)c(C)c1CNC(=O)c1nn2c(c1Cl)NC(c1cccs1)CC2C(F)(F)F` (stereo not drawn), the z-score is -0.0188.

As to `CC(=O)Nc1ccc(Oc2cc(C#N)c(C#N)cc2N2CCCCCC2)cc1`, the z-score was 1.3. `O=c1oc2ccccc2c(Nc2cccc3ccccc23)c1[N+](=O)[O-]`: the z-score is -0.861. Turning to `O=C(CCc1ccccc1)Nc1nnc(-c2ccc3c(c2)CCCC3)o1`, the z-score stood at -0.145. As for `CSc1ncc(Cl)c(C(=O)Nc2nnc(SC)s2)n1`, the figure is -0.194. Take `CCCCn1c(-c2csc(C(C)C)c2)n[nH]c1=S`: the z-score was 6.36 (active). Take `CC1(C)Cc2ccccc2-c2nnc(SCC(=O)N3CCN(c4ccccc4)CC3)n21`: the z-score is 3.2 (active). With `C=CCn1c(=S)[nH]c2ccc(Br)cc2c1=O`, the z-score was 15 (active).

For `Cc1ccc(S(=O)(=O)CC(=O)Nc2ccc(S(=O)(=O)Nc3onc(C)c3C)cc2)cc1`, the z-score was 2.41.

The molecule `O=C1c2cccc3cccc(c23)C(=O)N1CCN1CCN(C(=S)Nc2ccc(F)cc2)CC1` registered a z-score of -0.203. `O=c1oc2ccccc2cc1-c1csc(NN=C2CCCCC2)n1` displayed a z-score of -0.185.

With `Cc1ccccc1CSCc1nc2ccccc2[nH]1`, the z-score is -0.127. On to `CCn1nc([N+](=O)[O-])c(C(C#N)c2nc3ccccc3n2C)c(Cl)c1=O` (stereo not drawn), for which the z-score was -0.682. `COC(=O)c1cc2sc(Cl)cc2n1Cc1nc(-c2cccc(C)c2)oc1C`: the z-score is -0.256. As for `CCc1ccc2[nH]c(=O)c(CN(CCN(C)C)C(=O)Nc3ccccc3)cc2c1`, the figure is -0.0486; as for `CCc1nc(N2CCN(S(=O)(=O)c3ccc(Br)cc3)CC2)c2c(C)c(C)sc2n1`, -0.0531; as for `Cc1ccc(-c2n[nH]c(=S)n2/N=C/c2cccs2)cc1`, 2.22. Molecule `Cn1nnc(NC(=O)c2cccc(OCc3ccccc3)c2)n1` gave a z-score of -0.179.

`S=c1[nH]ccn1-c1cccc(Cl)c1`: the z-score was determined as 2.29. As for `CCNC(=S)NNC(=O)c1csc(C(C)C)c1`, the figure is -0.354; as for `COc1ccc(Cl)cc1C(=O)NNC(=S)NC(=O)c1cc(-c2ccc(Cl)cc2)nc2ccccc12`, 0.219. The value for `Cc1cc(C)c2oc(-c3cccc(NC(=O)c4ccc(F)cc4)c3)nc2c1` was -0.0725; that for `S=C(NCc1ccco1)Nc1cccc(Cl)c1` was 0.899; that for `Cc1nn(C(=O)c2nn(C)cc2Cl)c(C)c1Br` was 0.0765. Molecule `O=C(CCC1CCCC1)NC1CCCCC1` yielded a z-score of -0.0138. As for `COc1cccc(/C(O)=C2/C(=O)C(=O)N(CCN(C)C)C2c2ccccn2)c1` (stereo not drawn), the z-score was found to be -0.249. Turning to `O=C(c1ccc(Cl)cc1)C1CCN(C(=O)C2CC2)CC1`, the z-score is 0.108. Turning to `O=P(CCNCc1ccco1)(c1ccccc1)c1ccccc1`, the z-score was 0.267. The value for `CCOC(=O)C1=NN(C(=O)c2ccc(C)cc2)C(O)(c2ccc(Cl)cc2)C1` (stereo not drawn) was 10.4 (active); that for `O=C1CN(C(=O)CSc2nc3ccccc3n2CCc2ccccc2)c2ccccc2N1` was -0.346. On to `COC(=O)c1cc(NS(=O)(=O)c2ccc(NCc3cccnc3)c(N)c2)cc(C(=O)OC)c1`, for which the z-score is -0.104. Molecule `Clc1cccc2c1Sc1ccccc1CC2N1CCNCC1` (stereo not drawn) displayed a z-score of 0.386. For the molecule `OC(CNCc1ccco1)Cn1c2ccc(Br)cc2c2cc(Br)ccc21` (stereo not drawn), the z-score is 0.138. As for `Nc1nc(Nc2ccccc2)nc(NCc2ccco2)c1[N+](=O)[O-]`, the figure is 4.24 (active). As for `CCc1cccc(NC(=O)C2CCCC2)c1`, the figure is 0.366; as for `CC(=O)Nc1cccc2c1C(=O)N(c1cccc(C)c1)C2=O`, 3.13 (active).

`C/C(=N/NC(=O)c1ccc(O)cc1)c1cccc([N+](=O)[O-])c1` showed a z-score of -0.369. As to `CCCOc1ccc(C2(C(=O)O)CCCC2)cc1`, the z-score is 0.219. In the case of `CCN1C(=O)/C(=C/c2ccc(C)s2)NC1=S`, the z-score was 15.1 (active). In turn, `COc1ccc(N2CCN(C(=S)Nc3cc(C)cc(C)c3)CC2)cc1` displayed a z-score of 0.06. The molecule `CN(C)S(=O)(=O)N1CCN(S(=O)(=O)c2ccccc2)CC1` had a z-score of -0.177. As for `CCCCN(CCCC)C(=S)NC(=O)c1ccccc1Cl`, the figure is -0.755; as for `CC(=O)N1CCN(CC(=O)Nc2ccc(Cl)c(S(=O)(=O)N(C)C)c2)CC1`, -0.0302. With `Cc1cc(Nc2cccc([N+](=O)[O-])c2)n2c(nc3ccccc32)c1C#N`, the z-score is 0.0405. The value for `O=C(CN1C(=O)/C(=C/c2ccccc2F)Oc2ccccc21)N1CCN(c2ccccn2)CC1` was 6.44 (active). For the molecule `CNC(=S)N1CCN(c2ccc([N+](=O)[O-])cc2)CC1`, the z-score is -0.188. For the molecule `COc1ccc(N(C)S(=O)(=O)c2cccc(C(=O)OCC(=O)Nc3sc4c(c3C#N)CCCCC4)c2)cc1`, the z-score is 0.379. Take `CCOC(=O)C1=C(c2ccccc2)OC(N)=C(C#N)C1C1CCCCC1` (stereo not drawn): the z-score was -0.435. As for `CCNc1nc(NCC)nc(C(=O)Nc2ccccc2)n1`, the z-score amounted to -0.0479. As for `CC(Nc1cc(N2CCCC2)ccc1[N+](=O)[O-])c1ccccc1` (stereo not drawn), the figure is -0.624; as for `COc1ccc2cc(C(c3nnnn3C3CCCCC3)N3CCCCCC3)c3nnnn3c2c1` (stereo not drawn), -0.929. The value for `O=C(O)CCCCNS(=O)(=O)c1ccc(Cl)c(C(F)(F)F)c1` was -0.602; that for `Cn1c(NC(=O)COc2ccccc2)cc(=O)n(C)c1=O` was 0.597; that for `Cc1ccc(-c2csc3nc[nH]c(=S)c23)cc1C` was 15.9 (active).

`CCCC(=O)Nc1ccc(Cl)c(NC(=O)C(C)(C)C)c1`: the z-score was -0.219.

`CNC(=O)CCSc1ccc(C)cc1` registered a z-score of 1.02. As for `O=C(O)CCCC(=O)NCCc1ccncc1`, the figure is 0.0989. `COCCNC(=O)C(=O)N/N=C/c1ccccc1C(F)(F)F` came in with a z-score of -0.508. Take `Cc1c(C(C)(C)C)c(C=S)n2ccccc12`: the z-score turned out to be -0.503.

`Cc1csc2nc(CNS(=O)(=O)N(C)C)cn12` registered a z-score of -0.402.

Take `Cc1ccccc1Cn1c(=N)n(CC(=O)c2ccc([N+](=O)[O-])cc2)c2ccccc21`: the z-score is 0.33.

`CC1(C)CC(=O)C2=C(C1)Nc1ccccc1NC2c1nc2ccccc2[nH]1` (stereo not drawn) displayed a z-score of -0.113.

As for `CC(=O)N1CCCc2cc(S(=O)(=O)N(C)Cc3ccccc3)ccc21`, the z-score was 0.884. As for `CCCCCCCC1CC(CSC(=N)N)OC1=O` (stereo not drawn), the figure is 5.96 (active); as for `CC(NC(=O)C1CCC1)c1ccc(Br)cc1` (stereo not drawn), -0.264.

For `COc1ccc(S(=O)(=O)n2nc(-c3ccc(Cl)cc3)cc2N)cc1OC`, the z-score was -0.0966. The value for `Cn1c(SCC(=O)c2ccc(F)cc2)nnc1-c1ccccc1N` was -0.0125; that for `COc1ccc(-c2nnc(SC(C)C(=O)Nc3ccc4c(c3)OCCO4)o2)cc1` (stereo not drawn) was 1.65.

`Cc1cccc(NC(=O)Nc2ccc(C)c(C)c2)n1` returned a z-score of -0.316. The value for `CCc1ccc(NC(=S)NNC(=O)c2ccccc2OC(F)F)cc1` was 3.63 (active); that for `CCOc1ccc2c(c1)C(C)=CC(C)(C)N2C(=O)Nc1ccccc1F` was -0.0976; that for `Cc1cc(C)c(S(=O)(=O)c2ccccc2C)c(Cl)n1` was -0.119. As for `COc1cccc(-c2nnc(NC(=O)C(C)C)o2)c1`, the figure is 0.295; as for `CCCOc1ccc(C(=O)N2CCN(c3ccc(N)cc3Cl)CC2)cc1`, -0.235; as for `O=C(Cc1c(F)cccc1Cl)N1CCCC1`, 0.183. The value for `CCC(=O)Nc1cccc(NC(=S)NC(=O)c2ccc(Cl)cc2Cl)c1` was 0.0528; that for `C=CCc1c(C)nc(C)nc1N/N=C/c1ccc(F)cc1` was -0.164.

Molecule `CCCN(CCC)C(=O)c1ccccc1C(=O)N(CCC)CCC` showed a z-score of -0.328. `CCCCCCCCSc1n[nH]c(N)n1` had a z-score of 0.0327. On to `N=C(N)SCc1nc2ccccn2c1Br`, for which the z-score was 0.308.

In turn, `CCOc1cc(C)c(S(=O)(=O)NC2CCCCC2)cc1C` gave a z-score of -0.571. For `O=C(CN1CCOCC1)Nc1ccc(C2CCCCC2)cc1`, the z-score came out at 2.23. `Nc1nc2ccc(-c3nc4ccccc4o3)cc2s1` displayed a z-score of -0.112. The value for `COc1cc(C(=S)N2CCCCC2)ccc1O` was 0.0785.

Take `Cn1nnnc1SCc1nnc(-c2ccccc2Br)o1`: the z-score stood at 0.436.

As to `O=C(c1cc(-c2ccccc2)on1)N1CCCC1`, the z-score is 3.32 (active). In turn, `Cc1nc(-c2ccccc2)sc1C(=O)CSc1ccc(Br)cc1` displayed a z-score of -0.108.

As for `COc1ccc(CC(=O)OCCN(C)C)cc1`, the z-score amounted to 0.0321. Take `O=C(NCc1nc2ccccc2[nH]1)c1cccc(S(=O)(=O)N2CCCC2)c1`: the z-score was determined as 2.4.

Molecule `Cc1ccccc1NC(=O)/C(C#N)=C\c1cccnc1` returned a z-score of -0.183. For `COc1ccccc1NC(=S)NC(=O)CCCOc1ccc(Cl)cc1Cl`, the z-score is -0.0968. With `O=C(COC(=O)c1cccnc1Nc1cccc(C(F)(F)F)c1)NC1CCS(=O)(=O)C1` (stereo not drawn), the z-score was -0.275. As for `O=C(O)c1cc([N+](=O)[O-])ccc1N1CCCCC1`, the figure is -0.123. With `Cn1nc(C(F)(F)F)c2cc(NC(=O)OCc3ccc(F)cc3)sc21`, the z-score is 9.32 (active). As for `COc1ccc(CCNC(=O)C2CCCN(S(=O)(=O)c3cnc[nH]3)C2)cc1OC` (stereo not drawn), the figure is -0.0112; as for `O=C(CSc1nc(C2CCCCC2)nc2ccccc12)NCc1ccc2c(c1)OCO2`, -1.07; as for `COc1ccc2c(c1)c1nc3ccccc3nc1n2CC(=O)OC(C)C`, 0.485.

As to `CC(C)(C)C(=O)Nc1ccccc1C(=O)OCC(=O)c1ccc2c(c1)OCCO2`, the z-score came out at -0.731. The value for `Nc1cc(-c2ccc(Cl)cc2)nn1S(=O)(=O)c1ccc(Cl)cc1` was -0.0623; that for `Cc1ccc(Nc2nc(C)c(CCC(C)C)c(=O)[nH]2)cc1` was 0.22.
